Records with an inconclusive call do not appear. Entries that show only a call come without a potency. Calls of active or inactive are those of the source. The call rests on the fitted dose curve; in most records, active means well fitted cell-killing curve with a large enough effect; inconclusive means small, poorly fitted or top-dose-only effect, or effect the other way; inactive means flat fitted curve, though single readings scatter.

This assay is described as follows: qHTS of pediatric cancer cell lines to identify multiple opportunities for drug repurposing: Confirmatory screen for control Hh wild type fibroblast cells (AID 1347121). Further: nearly all actives have a fitted effect of over 70% in size. Conditions: viability qHTS; series mostly up to 45.9 µM. From the text: Drug repurposing or repositioning has been offered as a strategy for drug development in oncology programs. This approach has special potential for childhood cancers and other rare or orphan diseases, where the expected return on new drug development has been a disincentive to pharmaceuticals.
In this project we exploit the poly-pharmacology of drugs to discover new indications via phenotypic screening of a panel of 19 well-characterized cell lines derived from solid tumors seen in children and adolescents. The goal is to identify approved drugs with previously unrecognized anticancer properties that has the potential to reveal new mechanisms and biological processes involved in carcinogenesis or drug resistance. We employed a titration-based paradigm (quantitative high-throughput screening or qHTS), where all compounds were tested at multiple concentrations for their effect on cell viability. Concentration-response curves (CRCs) were derived directly from the primary screen, and both potency and efficacy values were used to identify compounds with robust bioactivity profiles. We screened the NIH Chemical Genomics Center (NCGC) Pharmaceutical Collection (NPC) and Mechanism Interrogation Plate (MIPE) small molecule collections of approved and investigational compounds against these cell lines; and measured metabolically active cells after 48 hours of compound treatment as a proxy for cell viability.
Assay Submitter: Nathalia J. Martinez, National Center for Advancing Translational Sciences, National Institutes of Health, Rockville, MD, USA; email: natalia.martinez@nih.gov
[1] Shen, M et al. Quantitative high-throughput phenotypic screening of pediatric cancer cell lines identifies multiple opportunities for drug repurposing. Oncotarget 2017 Dec 19;9(4):4758-4772. PMID 29435139.
The cells were obtained from University of North Carolina (UNC), Pediatric Preclinical Testing Program (PPT), and Coriell Institute (CI).
qHTS cell viability assay:
Cells were assayed in growth media at a density of 500-1,000 cells/well. Five microliters of cells were dispensed into 1,536-well, white, solid-bottom, TC-treated plates (Greiner Bio One) using a multidrop dispenser and incubated at 37 degrees C, 5% CO2, under a humidified atmosphere for 5 hours. Twenty-three nanoliters of compounds and controls (neutral control DMSO or positive control bortezomib at final concentration of 2.3 µM) were subsequently transferred by Kalypsys pintool. For primary screens, the MIPE collection was tested at 11-point dilutions (final concentrations range from 0.78 nM to 46 µM) and the NPC collection at 8-point dilutions (final concentrations range from 0.59 nM to 46 µM). Compounds tested in follow-up screens were assayed at 11-point dilutions. Cells were incubated for 48 hours, followed by addition of 3 µL of CellTiter-Glo (Promega). After a 15 min incubation at room temperature, samples were analyzed for luminescence intensity using a ViewLux High-throughput CCD imager equipped with clear filters.
For orientation: Quantitative high-throughput screening tests each substance at several concentrations.
For the compound `CC(C)C[C@H](NC(=O)c1cc2ccccc2s1)C(=O)N1CCN(C(=O)[C@H](CO)NS(=O)(=O)c2ccc(Cl)cc2Cl)CC1`, the Potency entry is “inactive”. For `CC1(C)OC2CC3C4CC(F)C5=CC(=O)C=CC5(C)C4C(O)CC3(C)[C@]2(C(=O)CO)O1` (stereo not given in full) the value was “inactive”; for `CC1CNc2c(cccc2S(=O)(=O)N[C@@H](CCCN=C(N)N)C(=O)N2CC[C@@H](C)C[C@@H]2C(=O)O)C1` (stereo not given in full), “inactive”.

As to `COc1cc(CNC(=O)CCCCC=CC(C)C)ccc1O`, the Potency result is “inactive”. For `Cc1csc(-c2nnc(Nc3ccc(Oc4ncccc4-c4ccnc(N)n4)cc3)c3ccccc23)c1` the value was “inactive”. In the case of `CCC(=O)OCC(=O)[C@@]1(OC(=O)CC)[C@@H](C)C[C@@H]2[C@H]3CCC4=CC(=O)C=C[C@]4(C)[C@@]3(F)[C@@H](O)C[C@@]21C`, the Potency result was “inactive”. Next, `CCC(c1ccc(O)cc1)C(CC)c1ccc(O)cc1` (stereo not given): “inactive”. Turning to `O=C(CC12CC3CC(CC(C3)C1)C2)Nc1cccc2nc(NCCNCCO)ccc12`, the Potency entry was “inactive”.

For the compound `COc1ccc2c(c1)c(C1=C(c3c[nH]c4ccccc34)C(=O)NC1=O)cn2CCCN(C)C`, the Potency result is “inactive”.

As for `Cc1nn(Cc2ccccc2Cl)c(C)c1CN(C)CC(O)COc1ccc(Cl)cc1` (stereo not given), the Potency result was “inactive”.

Turning to `CCC(C)SSc1ncc[nH]1` (stereo not given), the Potency entry is “inactive”. Next, `Cc1ccccc1-n1c(Cn2nc(-c3cccc(O)c3)c3c(N)ncnc32)nc2cccc(C)c2c1=O`: “inactive”; `CO[C@H]1/C=C\O[C@@]2(C)Oc3c(C)c(O)c4c(O)c(c5c(nc6cc(C)ccn65)c4c3C2=O)NC(=O)C(C)=CC=C[C@H](C)[C@H](O)[C@@H](C)[C@@H](O)[C@@H](C)[C@H](OC(C)=O)[C@H]1C`: “inactive”.

As for `COC1CCC(C(=O)c2ccc3nc4c(cc3c2)CCCO4)CC1` (stereo not given), the Potency entry is “inactive”. Take `C[C@H](c1ccc(F)cc1CCCC(=O)O)N(c1cc(F)ccc1F)S(=O)(=O)c1ccc(Cl)cc1`: the Potency result was “inactive”.

Take `C[C@@]1(c2cc(-c3cncnc3)c(F)cc2F)CCSC(N)=N1`: the Potency result was “inactive”.

With `CN(C(Cc1ccc(OS(=O)(=O)c2cccc3cnccc23)cc1)C(=O)N1CCN(c2ccccc2)CC1)S(=O)(=O)c1cccc2cnccc12` (stereo not given), the Potency result was “inactive”.

As for `CCC[C@H](N[C@@H](C)C(=O)N1[C@@H]2CCCC[C@H]2C[C@H]1C(=O)O)C(=O)OCC`, the Potency entry was “inactive”.

In the case of `C[C@@H]1[C@H](O)[C@@H](C)C=CC=CC=CC=CC=CC=CC=C[C@H](O[C@@H]2O[C@H](C)[C@H](O)[C@H](N)[C@@H]2O)C[C@@H]2O[C@](O)(C[C@@H](O)C[C@@H](O)[C@H](O)CC[C@@H](O)C[C@@H](O)CC(=O)O[C@H]1C)C[C@H](O)[C@@H]2C(=O)O`, the Potency result is “inactive”. Next, `O=C1NC(=O)C(c2cnc3ccccn23)=C1c1cn2c3c(cccc13)CN(C(=O)N1CCOCC1)CC2`: “inactive”; `CCC(=O)N1CCN(c2ccc(-n3c(=O)ccc4cnc5ccc(-c6cnc7ccccc7c6)cc5c43)cc2C(F)(F)F)CC1`: “inactive”.

Regarding `CC(C)CN(C[C@@H](O)[C@H](Cc1ccccc1)NC(=O)O[C@H]1CO[C@H]2OCC[C@H]21)S(=O)(=O)c1ccc(N)cc1`, the Potency result is “inactive”. Take `COc1cc2nccc(Oc3ccc(NC(=O)Nc4cc(C)on4)c(Cl)c3)c2cc1OC`: the Potency result is “inactive”. As for `CN(C)CC[C@H](CSc1ccccc1)Nc1ccc(S(=O)(=O)NC(=O)c2ccc(N3CCN(Cc4ccccc4-c4ccc(Cl)cc4)CC3)cc2)cc1[N+](=O)[O-]`, the Potency result was “inactive”. For `CN1CCN(c2ncc(-c3cc(Cl)cc(Cl)c3Cl)c(N)n2)CC1` the value was “inactive”. On to `OCCn1cc(-c2ccc3c(c2)CCC3=NO)c(-c2ccncc2)n1`, for which the Potency result is “inactive”.

Take `COc1cc2c(cc1OC)[C@@H]1Cc3ccc(OC)c(OC)c3CN1CC2`: the Potency entry is “inactive”.

`C[C@@H]1C[C@H]2[C@@H]3CCC4=CC(=O)C=C[C@]4(C)[C@@]3(F)[C@@H](O)C[C@]2(C)[C@@]1(O)C(=O)CO`: the Potency result is “inactive”. Next, `CC[C@H](NC(=O)[C@H](C)NC)C(=O)N1C[C@@H](O)C[C@H]1Cc1c(-c2[nH]c3cc(F)ccc3c2C[C@H]2C[C@H](O)CN2C(=O)[C@H](CC)NC(=O)[C@H](C)NC)[nH]c2cc(F)ccc12`: “inactive”; `CC1=C[C@@H]2[C@@H]([C@@H](O)C[C@@]3(C)[C@H]2C[C@@H](C)[C@]3(O)C(=O)CO)[C@@]2(C)Cc3cnn(-c4ccccc4)c3C=C12`: “inactive”. Regarding `COc1cc2ncnc(Nc3cc(Br)c(O)c(Br)c3)c2cc1OC`, the Potency entry was “inactive”.

As for `COc1cc2c(cc1Cc1cccc(Cl)c1F)c(=O)c(C(=O)O)cn2[C@H](CO)C(C)C`, the Potency result is “inactive”. Next, `CC(C)CN(C[C@H](O)[C@H](Cc1ccccc1)NC(=O)O[C@H]1CCOC1)S(=O)(=O)c1ccc(N)cc1`: “inactive”; `C=C1[C@H](n2cnc3c(=O)[nH]c(N)nc32)C[C@H](O)[C@H]1CO`: “inactive”; `Cc1ccc(S(=O)(=O)Nc2nc3ccccc3nc2Nc2ccc3nsnc3c2)cc1`: “inactive”.

As to `CCCC1OC2C[C@@H]3[C@H]4CCC5=CC(=O)C=C[C@]5(C)[C@H]4C(O)C[C@]3(C)[C@]2(C(=O)CO)O1` (stereo not given in full), the Potency entry is “inactive”.

Consider `NC(N)=Nc1nc(CSCCC(N)=NS(N)(=O)=O)cs1`, for which the Potency entry was “inactive”. For `O=C(c1ccc(F)c(F)c1Nc1ccc(I)cc1F)N1CC(O)([C@H]2CCCCN2)C1` the value was “inactive”; for `COC(=O)[C@H](c1ccccc1Cl)N1CCc2sccc2C1`, “inactive”; for `CC(=O)N1CCN(c2ccc(OCc3nn(C)c(C)c3-c3cccc4c(CCCOc5cc(C)c(Cl)c(C)c5)c(C(=O)O)n(Cc5cccnc5)c34)cc2)CC1`, “inactive”.

The values are drawn from PubChem BioAssay (NCATS).
